# Values without a mark were called inactive. Results filed as inconclusive are left out. Calls of active or inactive are those of the source. Unless noted, calls come from the whole dose curve; as a rule, active = well fitted curve in either direction with a large enough effect (not every such curve was filed as active); inconclusive = small, poorly fitted or top-dose-only effect, or another doubt; inactive = flat fitted curve, though single readings scatter.
# Tests used:
# [1] = target: Lysosomal acid glucosylceramidase (Homo sapiens) (UniProt P04062); assay: Glucocerebrosidase-p2 (AID 348; in the data active = potency below about 10 µM; note: potency is the fitted concentration of half-maximal effect); details: purified GBA, blue fluorogenic substrate, 40 min
# Chain of Lysosomal acid glucosylceramidase (Homo sapiens) (P04062 whole entry, looked up): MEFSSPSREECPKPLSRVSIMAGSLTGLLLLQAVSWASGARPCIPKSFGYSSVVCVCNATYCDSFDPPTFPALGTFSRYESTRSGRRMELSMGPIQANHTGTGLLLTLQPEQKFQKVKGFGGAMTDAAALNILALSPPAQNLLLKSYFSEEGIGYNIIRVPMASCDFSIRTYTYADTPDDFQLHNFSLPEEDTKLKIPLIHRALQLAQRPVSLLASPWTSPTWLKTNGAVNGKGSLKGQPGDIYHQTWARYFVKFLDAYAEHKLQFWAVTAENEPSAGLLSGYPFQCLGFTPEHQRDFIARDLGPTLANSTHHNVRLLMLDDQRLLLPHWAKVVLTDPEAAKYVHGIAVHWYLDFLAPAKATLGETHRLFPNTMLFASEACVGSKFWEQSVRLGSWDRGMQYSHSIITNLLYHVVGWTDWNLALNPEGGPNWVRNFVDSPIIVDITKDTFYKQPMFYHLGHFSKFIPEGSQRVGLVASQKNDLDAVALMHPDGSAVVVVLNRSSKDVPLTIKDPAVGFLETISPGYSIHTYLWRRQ
# Summary of the method: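 Compounds titrated from 0.6 nM upwards against 0.2 nM enzyme in pH 5.9 citric acid/KH2PO4, taurocholate, tween-20; blue fluorogenic substrate 80 uM, 40 min room temperature, stopped and read Ex 365/Em 440 for AC50.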
# [2] = AP1 Signaling Pathway (AID 357); details: ME-180 AP-1-bla reporter, EGF-induced, beta-lactamase ratio, 5 h; at 7.69 µM (top of the series) unless noted; note: % is set by controls: 0 for no effect and ±100 for the full control effect
# Summary of the method: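 AP-1-bla ME-180 cells with beta-lactamase reporter under AP-1 response element, stimulated with EC50 EGF; compounds titrated, 5 hours at 37 degrees Celsius. CCF4 read at 460/530 nm ratio; positive and negative modulators judged by AC50.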
# [3] = NFAT Signaling Pathway (AID 444); details: Jurkat NFAT-bla M1, carbachol, beta-lactamase ratio, 5 h; at 7.69 µM (top of the series) unless noted;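 note: carbachol stimulus at about its EC50 of 1 µM final; % is set by controls: 0 for no effect and ±100 for the full control effect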
# Summary of the method: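 Read-out: CCF4 FRET ratio (460 nm/530 nm) after 1 h RT dye loading, used for %activity and AC50 from titration series. Cells: Jurkat NFAT-β-lactamase/M1 line, treated with compound plus 1 uM carbachol for 5 h, 37 °C.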
# [4] = Stat Signaling Pathway (AID 446); details: ME-180 (cervical carcinoma) SIE beta-lactamase reporter, IL-6 stimulated, 5 h; at 7.69 µM (top of the series) unless noted;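 note: ME-180 cervical cancer cells given 40 pM IL-6 alongside compound; SIE-controlled beta-lactamase reporter measured as 460/530 nm FRET emission ratio; % is set by controls: 0 for no effect and ±100 for the full control effect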
# Summary of the method: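 IL-6/STAT signaling read in ME-180 cells via an SIE beta-lactamase reporter. Stimulus was 40 pM IL-6 (its AC50) for 5 hrs, so both activation and inhibition register.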
# [5] = target: Glucocorticoid receptor (Homo sapiens) (UniProt P04150); assay: GR-GFP Redistribution (AID 450;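 active = compounds whose dose series gives a full or clear partial fitted curve of increased nuclear translocation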; note: potency is the fitted concentration of half-maximal effect); details: U2OS GR-GFP nuclear translocation, laser cytometry, 2 h
# Chain of Glucocorticoid receptor (Homo sapiens) (P04150 whole entry, looked up, the tested form may be a part): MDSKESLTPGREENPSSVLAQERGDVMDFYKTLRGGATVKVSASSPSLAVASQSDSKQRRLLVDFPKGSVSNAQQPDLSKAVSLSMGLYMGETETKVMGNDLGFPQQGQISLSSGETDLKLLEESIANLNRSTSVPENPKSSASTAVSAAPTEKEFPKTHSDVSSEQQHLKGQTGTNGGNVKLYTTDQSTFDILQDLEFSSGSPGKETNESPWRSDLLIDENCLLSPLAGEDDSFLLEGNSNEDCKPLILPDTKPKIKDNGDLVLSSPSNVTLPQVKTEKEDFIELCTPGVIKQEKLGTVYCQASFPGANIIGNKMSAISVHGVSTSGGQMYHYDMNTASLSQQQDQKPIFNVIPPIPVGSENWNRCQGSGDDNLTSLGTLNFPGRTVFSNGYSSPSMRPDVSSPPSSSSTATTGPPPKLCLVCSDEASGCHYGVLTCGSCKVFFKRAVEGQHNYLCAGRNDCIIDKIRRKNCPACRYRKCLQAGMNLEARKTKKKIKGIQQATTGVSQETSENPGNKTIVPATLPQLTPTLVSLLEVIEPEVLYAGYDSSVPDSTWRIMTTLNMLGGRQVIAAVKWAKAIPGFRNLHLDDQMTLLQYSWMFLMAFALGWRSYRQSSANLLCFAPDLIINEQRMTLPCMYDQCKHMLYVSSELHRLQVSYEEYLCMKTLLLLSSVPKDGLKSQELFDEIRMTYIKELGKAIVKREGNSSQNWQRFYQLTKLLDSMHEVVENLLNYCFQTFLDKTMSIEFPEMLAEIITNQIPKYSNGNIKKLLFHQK
# [6] = target: Glucocorticoid receptor (Homo sapiens) (UniProt P04150); assay: GR-EFC Redistribution (AID 451; calls by dose curve; note: potency is the fitted concentration of half-maximal effect); details: CHO-K1 GR-EFC translocation, beta-gal luminescence, 2 h
# Summary of the method: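 Translocation of GR-ED fusion to nuclear EA restores b-gal, read by luminescence after 1 h room-temperature detection. Engineered CHO-K1 biosensor cells, 1,000/well, exposed 2 h at 37 C to titrations up to 46 uM final.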
# [7] = target: Mitogen-activated protein kinase 10 (Mus musculus) (UniProt Q61831); assay: JNK3 AlphaScreen Assay (AID 530); details: JNK3 lysate, c-Jun phosphorylation; series mostly up to 11.4 µM;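 note: kinase came from lysate of stimulated human HepG2 cells; signal reports phosphorylation of biotinylated GST-cJun 1-79 at Ser73 with 10 µM ATP; % is set by controls: 0 for no effect and ±100 for the full control effect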
# Summary of the method: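 Compound titrations were preincubated 15 minutes at room temperature with substrate, antibody and pre-activated JNK3-containing HepG2 lysate. Reactions were started with 10 uM ATP and stopped with EDTA-containing bead buffer for AlphaScreen detection.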
# [8] = target: 3',5'-cyclic-AMP phosphodiesterase 4B (Homo sapiens) (UniProt Q07343); assay: qHTS Assay for Inhibitors of PDE-IV (AID 607; active = well fitted activation curve with a large enough effect in the main read-out, with a control signal flat, not every such curve was filed as active; note: % of control where 0% means no effect); details: HEK293 ACTOne CNG channel cells, membrane potential fluorescence; series mostly up to 22.9 µM
# Chain of 3',5'-cyclic-AMP phosphodiesterase 4B (Homo sapiens) (Q07343 whole entry, looked up): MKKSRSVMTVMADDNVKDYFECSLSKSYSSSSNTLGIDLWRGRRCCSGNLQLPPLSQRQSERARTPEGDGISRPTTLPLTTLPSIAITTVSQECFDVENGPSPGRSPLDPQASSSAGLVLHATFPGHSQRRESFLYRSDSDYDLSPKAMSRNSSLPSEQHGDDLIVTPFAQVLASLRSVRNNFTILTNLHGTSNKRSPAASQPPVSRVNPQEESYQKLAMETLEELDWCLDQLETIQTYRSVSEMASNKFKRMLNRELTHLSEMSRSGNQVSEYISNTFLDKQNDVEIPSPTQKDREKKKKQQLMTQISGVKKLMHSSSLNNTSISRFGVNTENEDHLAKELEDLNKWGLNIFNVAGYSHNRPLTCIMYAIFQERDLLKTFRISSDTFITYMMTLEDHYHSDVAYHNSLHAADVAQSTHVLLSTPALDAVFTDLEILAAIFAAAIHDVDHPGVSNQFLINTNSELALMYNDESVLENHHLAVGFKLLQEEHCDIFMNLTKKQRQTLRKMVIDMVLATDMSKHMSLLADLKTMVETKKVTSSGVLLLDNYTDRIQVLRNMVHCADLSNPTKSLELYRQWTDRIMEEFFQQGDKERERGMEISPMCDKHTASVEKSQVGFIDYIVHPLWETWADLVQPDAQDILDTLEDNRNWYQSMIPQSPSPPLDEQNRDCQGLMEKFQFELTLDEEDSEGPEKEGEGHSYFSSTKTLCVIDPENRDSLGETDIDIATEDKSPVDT
# Summary of the method: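 Live HEK293 cells with a modified cyclic nucleotide-gated (CNG) channel report intracellular cAMP via membrane-potential dye fluorescence (ex 535/em 590 nm). Endogenous PDE-IV was targeted. Compounds were tested at up to 22.9 uM final; RO 20-1724 100 uM served as control.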
Structure (SMILES),Potency [1],"activity change, negative = inhibition [2] [%]","activity change, negative = inhibition [3] [%]","activity, negative = inhibition [4] [%]",Potency [5] [µM],Potency [6] [µM],Potency [7],Potency [8]
Cc1cc2c(SCc3ccccc3Cl)nc(N)nc2nc1C,> 11.4 µM,-22.2,15,-10.5,> 46,> 9.22,inactive,inactive
CCCS(=O)(=O)O,> 11.4 µM,-5.23,0.712,4.08,> 46,> 9.22,inactive,inactive
O[C@H]([C@H](O)[C@@H](O)c1nc2ccccc2[nH]1)[C@@H](O)c1nc2ccccc2[nH]1,> 11.4 µM,6.21,19.9,6.86,> 46,> 9.22,inactive,inactive
[N-]=[N+]=N[C@@H]1[C@H](O)[C@H](CO)O[C@@H]1n1cnc2c(N)ncnc21,> 11.4 µM,-7.07,9.28,-12.3,> 46,> 9.22,inactive,inactive
O=C1c2ccccc2C(=O)c2c(Nc3ccc4c5c(cccc35)C(=O)c3ccccc3-4)cccc21,> 11.4 µM,-3.08,6.45,0.0671,> 46,> 9.22,inactive,inactive
COc1ncc2nc(C)c(=O)n(C)c2n1,> 11.4 µM,-15,-2.54,-2.89,> 9.22,> 46,inactive,inactive
S=c1nc(-c2nc(=S)[nH]c3c2CCCCCCCCCC3)c2c([nH]1)CCCCCCCCCC2,> 11.4 µM,-8.81,15.1,9.8,> 46,> 9.22,inactive,inactive
CNS(=O)(=O)c1ccccc1C(=N)c1ccccc1,> 11.4 µM,-4.6,1.97,0.878,> 46,> 9.22,inactive,inactive
C(CCc1nnc2c(n1)CCCC2)Cc1nnc2c(n1)CCCC2,> 11.4 µM,6.86,-8.87,0.257,> 46,> 9.22,inactive,inactive
NC(N)=NCCCC(=O)O,> 11.4 µM,-2.56,13.2,4.79,> 46,> 9.22,inactive,inactive
Cc1[nH]c(C)c(CN(C)C)c1CN(C)C,> 11.4 µM,-2.51,-26.2,12.9,> 46,> 9.22,inactive,inactive
C[N@@+]1(CC[N@@+]2(C)CCC[C@H]2c2cccnc2)CCC[C@@H]1c1cccnc1,> 11.4 µM,28.9,-16.4,-5.44,> 46,> 9.22,inactive,inactive
Nc1nc(N)nc(CC(=O)O)n1,> 11.4 µM,5.1,15.8,0.411,> 46,> 9.22,inactive,inactive
CC(=O)O[C@@H]1CC[C@]2(C)C(=C[C@@H]([C@@H]3C=C4C[C@@H](OC(C)=O)CC[C@]4(C)C4=C3[C@H]3C[C@@H]5O[C@@]6(CC[C@H](C)CO6)[C@@H](C)[C@@H]5[C@@]3(C)CC4)C3=C2CC[C@@]2(C)[C@H]4[C@@H](C)[C@]5(CC[C@H](C)CO5)O[C@@H]4C[C@H]32)C1,> 11.4 µM,7.21,21,-1.63,> 46,> 9.22,inactive,inactive
c1ccc(CO[C@H]2NCCN2Cc2ccccc2)cc1,> 11.4 µM,11,9.93,12.8,> 46,> 9.22,inactive,inactive
CN(C)CCCSc1nc2ccccc2[nH]1,> 11.4 µM,-0.00775,-10.2,3.11,> 46,> 9.22,inactive,inactive
CC(=O)[C@H]1CC[C@@H]2[C@]1(C)CC=C1[C@]23C=C[C@]2(C[C@H](O)CC[C@@]12C)[C@H](C(=O)O)[C@@H]3C(=O)O,> 11.4 µM,-6.74,13,3.06,> 46,> 9.22,inactive,inactive
O=C(O)C(Cl)(c1ccccc1)c1ccccc1,> 11.4 µM,1.69,6.6,-5.62,> 46,> 9.22,inactive,inactive
Cc1nc(N)nc2ccccc12,> 11.4 µM,-0.162,0.491,2.21,> 46,> 9.22,inactive,inactive
Ic1ccc2c(c1)N(c1ccccc1)c1cc(Nc3ccc4nc5ccc(I)cc5[n+](-c5ccccc5)c4c3)ccc1N2,7.99 µM (active),-4,-3.73,-4.86,> 46,> 9.22,inactive,inactive
C(=N/Nc1ccccn1)/c1cccnc1,> 11.4 µM,3.9,5.25,2.75,> 46,> 9.22,inactive,inactive
CN(C)CCN1C(=O)CC[C@]2(C)C1=CC[C@@H]1[C@@H]2CC[C@]2(C)[C@H]1CC[C@]2(C)O,> 11.4 µM,3.79,-6.05,6.79,> 46,> 9.22,inactive,inactive
NC(=O)N[C@H](CC(=O)O)C(=O)O,> 11.4 µM,-2.2,0.469,-0.625,> 46,> 9.22,inactive,inactive
CN1CCN(CC(=O)Nc2cccc3ccccc23)CC1,> 11.4 µM,-2.71,5.99,15.2,> 46,> 9.22,inactive,inactive
NC1=N[C@H](c2ccc(Cl)cc2)N(c2ccc(S(=O)(=O)Nc3ncccn3)cc2)C(N)=N1,> 11.4 µM,-10.6,-0.0424,-0.946,> 46,> 9.22,inactive,inactive
NS(=O)(=O)c1ccc(NCc2cnc3ccccc3c2)cc1,> 11.4 µM,-2.59,13.4,0.424,> 46,> 9.22,inactive,inactive
C[C@@H](SCc1ccccc1)C(=O)O,> 11.4 µM,-4.75,12.1,-3.81,> 46,> 9.22,inactive,inactive
O=C(O)[C@H]1CCc2ccc3ccccc3c2[C@H]1c1cccc2ccccc12,> 11.4 µM,-12.8,-25.8,-8.82,> 46,> 9.22,inactive,inactive
